Experimental data: paper PMC7826789 (International Journal of Molecular Sciences, 2021)

What was measured:
Details in all cases: Compound Concentration (nM):1000
WEE1 = tested on: WEE1
WEE2 = tested on: WEE2
WNK1 = tested on: WNK1
WNK2 = tested on: WNK2
WNK3 = tested on: WNK3
WNK4 = tested on: WNK4
YANK1 = tested on: T1, YANK1
T1 construct: gene STK32A

YANK2 = tested on: T2, YANK2
T2 construct: gene STK32B

YANK3 = tested on: T3, YANK3
T3 construct: gene STK32C

YES = tested on: T4, YES
T4 construct: gene YES1
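Further: KINOMEscan scanMAX binding as percent activity remaining versus control; lower means stronger binding.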

Row | SMILES | Percent Control (WEE1) | Percent Control (WEE2) | Percent Control (WNK1) | Percent Control (WNK2) | Percent Control (WNK3) | Percent Control (WNK4) | Percent Control (YANK1) | Percent Control (YANK2) | Percent Control (YANK3) | Percent Control (YES)
1 | CN(C)c1cc2c(Nc3ccc4c(cnn4Cc4ccccc4)c3)ncnc2cn1 [GW282974X] | 83% | 72% | 100% | 100% | 100% | 91% | 100% | 100% | 100% | 67%
2 | NS(=O)(=O)c1ccc(N/N=C2\C(=O)Nc3ccc(C(=O)NCc4ccncc4)cc32)cc1 [GW300657X] | 93% | 59% | 92% | 78% | 95% | 73% | 100% | 100% | 100% | 100%
3 | NS(=O)(=O)c1ccc(N/N=C2\C(=O)Nc3ccc(C(=O)NCCc4c[nH]cn4)cc32)cc1 [GW300660X] | 100% | 100% | 100% | 100% | 95% | 100% | 100% | 100% | 100% | 100%
4 | O=C1Nc2ccc(C(=O)c3ccco3)cc2C1=Cc1cc(Cl)c(O)c(Cl)c1 [GW406108X] | 100% | 100% | 89% | 100% | 93% | 100% | 100% | 100% | 100% | 100%
5 | CCn1c(-c2nonc2N)nc2c(C#CC(C)(C)O)nc(OCCNC)cc21.Cl [GSK949675] | 92% | 100% | 100% | 100% | 100% | 51% | 87% | 89% | 100% | 100%
6 | COc1cc(C=NNc2ncnc3c2cnn3-c2ccccc2)ccc1O [GW513184X] | 96% | 100% | 97% | 100% | 100% | 100% | 89% | 100% | 100% | 74%
7 | COc1cc2ncnc(Nc3ccc4c(cnn4Cc4ccccc4)c3)c2cc1OC.Cl [GW282449A] | 100% | 100% | 94% | 100% | 100% | 100% | 100% | 100% | 100% | 67%
8 | Cl.O=S1CCN(Cc2ccc(-c3ccc4ncnc(Nc5ccc(OCc6ccccc6)c(F)c5)c4c3)o2)CC1 [GW576924A] | 100% | 100% | 100% | 100% | 100% | 100% | 100% | 100% | 100% | 100%
9 | COc1ccc2c(-c3ccnc(Nc4cccc(OC(F)(F)F)c4)n3)cnn2n1 [GW810372X] | 100% | 100% | 100% | 61% | 90% | 100% | 100% | 100% | 100% | 100%
10 | COc1cc(C)c(N(C)C(=O)CN(C)C)cc1Nc1nc(Nc2cccc(F)c2C(N)=O)c2cc[nH]c2n1 [GSK2219385] | 100% | 90% | 100% | 100% | 100% | 81% | 87% | 100% | 85% | 96%
11 | COc1cccc(-n2ncc3c(N/N=C/c4ccncc4)ncnc32)c1 [GW784752X] | 100% | 89% | 98% | 100% | 100% | 100% | 100% | 88% | 100% | 87%
12 | COc1cccc(-c2c[nH]c3c(N/N=C/c4ccncc4)ncnc23)c1 [GW814408X] | 100% | 98% | 96% | 75% | 99% | 100% | 90% | 100% | 100% | 61%
13 | CCS(=O)(=O)c1ccc(OC)c(Nc2ncc(-c3cccc(OC)c3)o2)c1 [GW580509X] | 100% | 100% | 99% | 100% | 100% | 100% | 100% | 100% | 100% | 74%
14 | COc1cc2ncn(-c3cc(O[C@H](C)c4ccccc4Cl)c(C(N)=O)s3)c2cc1OC [GSK237701A] | 100% | 76% | 2.9% | 6.1% | 0.8% | 11% | 91% | 100% | 92% | 87%
15 | C[C@@H](Oc1cc(-n2cnc3ccc(OC4CCN(C)CC4)cc32)sc1C(N)=O)c1ccccc1Cl [GSK579289A] | 40% | 87% | 32% | 7.1% | 26% | 2.7% | 77% | 100% | 100% | 87%
16 | NS(=O)(=O)c1ccc(Nc2ncc(-c3ccccc3)o2)cc1 [GW572399X] | 100% | 100% | 89% | 100% | 100% | 100% | 100% | 100% | 100% | 100%
17 | COc1cc(/C=N/Nc2ncnc3[nH]ncc23)ccc1O [GW578748X] | 100% | 80% | 100% | 70% | 64% | 100% | 100% | 100% | 100% | 87%
18 | Cl.O=C(O[C@H]1CN[C@H](C#Cc2cc3ncnc(Nc4ccc5c(cnn5Cc5ccccc5)c4)c3s2)C1)N1CCOCC1 [GSK200398A] | 89% | 96% | 80% | 94% | 100% | 95% | 100% | 100% | 100% | 98%
19 | Cc1cc(O)cc(C)c1/C=C/c1cncc(C(N)=O)c1 [GW435821X] | 100% | 100% | 100% | 100% | 93% | 100% | 100% | 100% | 100% | 100%
20 | COc1ccccc1-c1cc(/C=C2\C(=O)Nc3ncc(Br)cc32)cc(Br)c1O [GW442130X] | 100% | 100% | 100% | 100% | 98% | 100% | 92% | 94% | 100% | 100%
